PubChem BioAssay (EPA / NIEHS)
Activity calls are given as the source filed them. The calls were made as follows: active = hit-call score of the fitted dose curve at least 0.9, where 1 is the maximum; inactive = score below 0.9.

Experiments:
[1] = APR_HepG2_CellCycleArrest_24hr: Apredica 24-hour HepG2 Assay for Cell Cycle Arrest (AID 2282905); settings: imaging, actives raise or lower the signal;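 also: cell cycle arrest scored as ratio of 2N to 4N nuclear DNA content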
In short: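 HepG2 cells were exposed to compounds at 0.39–200 uM (ten concentrations, duplicate) in 0.5% v/v DMSO for 24 hr. After formaldehyde fixation and Triton permeabilization, Hoechst 33342-stained nuclei were imaged at 20x; DNA content was quantified, with bidirectional fitting against DMSO.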

[2] = APR_HepG2_NuclearSize_24hr: Apredica 24-hour HepG2 Assay for Nuclear Size (AID 2282907); settings: high-content imaging, actives raise or lower the signal
In short: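 HepG2 human liver cells were exposed for 24 hr to compounds at 0.39–200 uM (ten concentrations, duplicate) in 0.5% v/v DMSO. They were then formaldehyde-fixed, Triton-permeabilized and Hoechst 33342-stained, and nuclear diameter was imaged at 20x. Bidirectional fits were made against DMSO.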

[3] = APR_HepG2_CellLoss_24hr: Apredica 24-hour HepG2 Assay for Cell Loss (AID 2282908); settings: high-content imaging;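 as to AC50: fit in both directions so a hit may be cell loss or gain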
In short: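 Compounds were tested at 0.39–200 uM in duplicate with 0.5% v/v DMSO final. Cells were then fixed in 3.7% formaldehyde, Hoechst 33342 nuclei were imaged at 20x by HCS, and cell number was fitted bidirectionally against DMSO.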

[4] = APR_HepG2_MicrotubuleCSK_24hr: Apredica 24-hour HepG2 Assay for Microtubule CSK Stabilty (AID 2282909); settings: HepG2 microtubule cytoskeleton imaging, actives raise or lower the signal
In short: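 HepG2 cells exposed 24 h to compounds at 0.39–200 uM (duplicate, 0.5% v/v DMSO final), then fixed, permeabilized and immunostained for alpha-tubulin with Hoechst 33342. Cytoskeleton imaged at 20x; bidirectional fit versus DMSO baseline.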

[5] = APR_HepG2_MitoticArrest_24hr: Apredica 24-hour HepG2 Assay for Mitotic Arrest (AID 2282910); settings: high-content imaging, actives raise or lower the signal
In short: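 HepG2 human liver cells were exposed to compounds at 0.39–200 uM (10 concentrations, duplicate) in 0.5% v/v DMSO for 24 hr, then fixed and immunostained for phospho-histone H3 with Hoechst 33342. Mitotic arrest came from HCS fluorescent imaging, fitted bidirectionally against DMSO.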

[6] = APR_HepG2_MitoMembPot_24hr: Apredica 24-hour HepG2 Assay for Mitochondrial Membrane Potential (AID 2282911); settings: imaging, actives raise or lower the signal
In short: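 HepG2, 24 hr dosing, 10 concentrations 0.39–200 uM, 0.5% DMSO final. Live-cell MitoTracker Red CMXRos 250 nM 30 min, then 3.7% formaldehyde fix. HCS fluorescence imaging, 20x; bidirectional fit vs DMSO baseline.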

[7] = APR_HepG2_MitoMass_24hr: Apredica 24-hour HepG2 Assay for Mitochondrial Mass (AID 2282912); settings: high-content imaging, actives raise or lower the signal
In short: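 Human HepG2 liver cells were exposed for 24 hr to compounds at 0.39–200 uM (duplicates, 0.5% v/v DMSO final). They were stained live with 250 nM MitoTracker Red CMXRos for 30 min, fixed in 3.7% formaldehyde, and imaged by HCS fluorescence; signals were fitted bidirectionally against DMSO.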

[8] = APR_HepG2_CellCycleArrest_72hr: Apredica 72-hour HepG2 Assay for Cell Cycle Arrest (AID 2282914); settings: high-content imaging, actives raise or lower the signal
In short: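 HepG2, 72 hr exposure, 10-point 0.39–200 uM, duplicate, 0.5% DMSO final. Fix 3.7% formaldehyde 30 min RT, Triton X-100 0.5%, Hoechst 33342 2 ug/mL. ArrayScan 20x, six fields/well; DNA content per nucleus; bidirectional fit vs DMSO.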

[9] = APR_HepG2_CellLoss_72hr: Apredica 72-hour HepG2 Assay for Cell Loss (AID 2282915); settings: high-content imaging
In short: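 HepG2 cells were exposed for 72 hr to compounds at 0.39–200 uM (ten concentrations, duplicate) in 0.5% v/v final DMSO. Nuclei were stained with Hoechst 33342 after 3.7% formaldehyde fixation, imaged at 20x, and counted; fits bidirectional versus DMSO.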

[10] = APR_HepG2_P-H2AX_72hr: Apredica 72-hour HepG2 Assay for H2AX Phosphorylation (AID 2282916); settings: imaging, actives raise or lower the signal;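 also: phospho-histone H2A.x immunostain intensity per cell marking DNA damage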
In short: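 HepG2 human liver cells were exposed for 72 hr to compounds at 0.39–200 uM (10 concentrations, duplicate per plate) in 0.5% v/v DMSO. Fixed, permeabilized cells were immunolabeled for phospho-histone H2A.x with Hoechst 33342 and imaged by HCS fluorescence; bidirectional fit versus DMSO.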

[11] = APR_HepG2_MitoMembPot_72hr: Apredica 72-hour HepG2 Assay for Mitochondrial Membrane Potential (AID 2282917); settings: imaging, actives raise or lower the signal
In short: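 HepG2 cells exposed 72 h to compounds at 0.39–200 uM (0.5% v/v DMSO, duplicates); MitoTracker Red CMXRos 250 nM loaded 30 min before 3.7% formaldehyde fixation, imaged by HCS fluorescence. Bidirectional fit versus DMSO.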

[12] = APR_HepG2_MitoticArrest_72hr: Apredica 72-hour HepG2 Assay for Mitotic Arrest (AID 2282918); settings: high-content imaging, actives raise or lower the signal
In short: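 HepG2, 72 hr exposure, 0.39–200 uM in duplicate, 0.5% v/v DMSO final. Formaldehyde-fixed, Triton-permeabilized, anti-phospho-histone H3/FITC plus Hoechst. ArrayScan imaging at 20x; curves fit bidirectionally against DMSO baseline.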

[13] = APR_HepG2_MicrotubuleCSK_72hr: Apredica 72-hour HepG2 Assay for Microtubule CSK Stabilty (AID 2282919); settings: HepG2 microtubule cytoskeleton, high-content imaging, actives raise or lower the signal
In short: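 HepG2 human liver cells were dosed for 72 h at ten concentrations from 0.39 to 200 uM in duplicate (0.5% v/v DMSO final). Fixed, permeabilized cells were immunostained for alpha-tubulin (Cy5) with a Hoechst counterstain and imaged at 20x.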

[14] = APR_HepG2_StressKinase_72hr: Apredica 72-hour HepG2 Assay for Stress Kinase (AID 2282921); settings: HepG2 stress kinase (phospho-c-Jun) imaging, actives raise or lower the signal
In short: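 Cells were exposed for 72 h to ten concentrations (0.39–200 uM, duplicate) at 0.5% v/v DMSO final, then fixed with 3.7% formaldehyde, permeabilized and immunostained for phospho-c-Jun (Cy3 secondary) with Hoechst nuclear counterstain.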

[15] = APR_HepG2_StressKinase_24hr: Apredica 24-hour HepG2 Assay for Stress Kinase (AID 2282922); settings: HepG2 stress kinase (phospho-c-Jun) imaging, actives raise or lower the signal
In short: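 HepG2 cells exposed 24 hr to compound at 0.39–200 uM (10 concentrations, duplicate), 0.5% v/v DMSO final. Fixed in 3.7% formaldehyde, permeabilized with Triton X-100, immunolabeled for phospho-c-Jun with Hoechst 33342; HCS fluorescence imaging, bidirectional fit versus DMSO.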

[16] = APR_HepG2_p53Act_72hr: Apredica 72-hour HepG2 Assay for p53 Activation (AID 2282923); settings: high-content imaging, actives raise or lower the signal;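 also: average cellular p53 protein immunofluorescence intensity in HepG2 cells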
In short: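 Cells were dosed for 72 hr with compounds at 0.39–200 uM in duplicate (final DMSO 0.5% v/v), then fixed in 3.7% formaldehyde, permeabilized with Triton X-100 and immunostained for p53 (Cy5) with Hoechst 33342 nuclear counterstain.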

[17] = APR_HepG2_MitoMass_72hr: Apredica 72-hour HepG2 Assay for Mitochondrial Mass (AID 2282924); settings: high-content imaging, actives raise or lower the signal;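 also: MitoTracker Red CMXRos stain intensity per cell imaged as mitochondrial mass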
In short: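 HepG2 cells were exposed for 72 hr to compounds at 0.39–200 uM (ten concentrations, duplicate, 0.5% v/v DMSO final). Live cells were stained with 250 nM MitoTracker Red CMXRos for 30 min, then fixed in 3.7% formaldehyde and imaged by HCS fluorescence.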

[18] = APR_HepG2_NuclearSize_72hr: Apredica 72-hour HepG2 Assay for Nuclear Size (AID 2282925); settings: high-content imaging, actives raise or lower the signal
In short: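 HepG2 cells were exposed to compounds at ten concentrations from 0.39 to 200 uM (duplicate, 0.5% DMSO final) for 72 hr. After fixation in 3.7% formaldehyde, nuclei were stained with Hoechst 33342 (2 ug/mL) and imaged at 20x.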

Compound: Nc1ccc(Cc2ccc(N)cc2)cc1
- outcome [1]: inactive
- outcome [2]: inactive
- outcome [3]: inactive
- outcome [4]: inactive
- outcome [5]: inactive
- outcome [6]: inactive
- outcome [7]: inactive
- outcome [8]: inactive
- outcome [9]: inactive
- outcome [10]: inactive
- outcome [11]: inactive
- outcome [12]: inactive
- outcome [13]: inactive
- outcome [14]: inactive
- outcome [15]: inactive
- outcome [16]: inactive
- outcome [17]: inactive
- outcome [18]: inactive

Compound: CC(C)(OOC(C)(C)c1ccccc1)c1ccccc1
- AC50 [1]: 36.4 µM (active)
- outcome [2]: inactive
- AC50 [3]: 69.6 µM (active)
- AC50 [4]: 77.2 µM (active)
- AC50 [5]: 29.9 µM (active)
- outcome [6]: inactive
- AC50 [7]: 19.6 µM (active)
- outcome [8]: inactive
- AC50 [9]: 44.4 µM (active)
- outcome [10]: inactive
- outcome [11]: inactive
- AC50 [12]: 41.9 µM (active)
- outcome [13]: inactive
- outcome [14]: inactive
- outcome [15]: inactive
- outcome [16]: inactive
- outcome [17]: inactive
- outcome [18]: inactive

Compound: CCC[CH2][Sn]([Cl])([CH2]CCC)[CH2]CCC
- AC50 [1]: 100 µM (active)
- outcome [2]: inactive
- AC50 [3]: 1.12 µM (active)
- AC50 [4]: 0.908 µM (active)
- AC50 [5]: 0.336 µM (active)
- outcome [6]: inactive
- AC50 [7]: 100 µM (active)
- AC50 [8]: 0.0548 µM (active)
- AC50 [9]: 0.574 µM (active)
- AC50 [10]: 0.0111 µM (active)
- outcome [11]: inactive
- AC50 [12]: 0.0382 µM (active)
- outcome [13]: inactive
- outcome [14]: inactive
- AC50 [15]: 3.39 µM (active)
- AC50 [16]: 0.0297 µM (active)
- AC50 [17]: 0.0466 µM (active)
- outcome [18]: inactive
